Results published in PubChem BioAssay (EPA / NIEHS).
Inconclusive results are not listed. The source made the active and inactive calls. The calls were made as follows, unless noted: active = hit-call score of the fitted dose curve at least 0.9, where 1 is the maximum; inactive = score below 0.9.

Legend:
[1] = ACEA_ER_80hr: ACEA Biosciences xCELLigence Real-Time Cell Analysis on Estrogen Receptor Agonism for Proliferation (AID 2282667; active = hit-call score of the fitted dose curve at least 0.9, where 1 is the maximum); details: T47D proliferation, impedance (xCELLigence), 80 h
Method in brief: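 Real-time impedance growth kinetics of human T-47D breast cells read 80 h after dosing, gain-of-signal fitted relative to DMSO. Compounds: 1:4 serial series, top final concentration 100 uM, n = 2.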

[2] = ATG_CRE_CIS: Attagene CIS-FACTORIAL HepG2 Assay for human cAMP Responsive Element (CRE) binding protein 3 (AID 2282926); details: HepG2 CRE cis-reporter, Attagene multiplexed mRNA; actives raise or lower the signal
Method in brief: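 Multiplexed transcription-unit reporters transfected into HepG2; 24 h dosing; RT-PCR/capillary electrophoresis fluorescence read-out; bidirectional fit vs DMSO.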

[3] = biological target: CCAAT/enhancer-binding protein beta (Homo sapiens) (UniProt P17676); experiment: ATG_C_EBP_CIS: Attagene CIS-FACTORIAL HepG2 Assay for human CCAAT/Enhancer Binding Protein (C/EBP) beta (AID 2282927); details: HepG2 Attagene cis-factorial transcription factor reporter; actives raise or lower the signal
Sequence of CCAAT/enhancer-binding protein beta (Homo sapiens) (P17676 whole entry, looked up, the tested form may be a part): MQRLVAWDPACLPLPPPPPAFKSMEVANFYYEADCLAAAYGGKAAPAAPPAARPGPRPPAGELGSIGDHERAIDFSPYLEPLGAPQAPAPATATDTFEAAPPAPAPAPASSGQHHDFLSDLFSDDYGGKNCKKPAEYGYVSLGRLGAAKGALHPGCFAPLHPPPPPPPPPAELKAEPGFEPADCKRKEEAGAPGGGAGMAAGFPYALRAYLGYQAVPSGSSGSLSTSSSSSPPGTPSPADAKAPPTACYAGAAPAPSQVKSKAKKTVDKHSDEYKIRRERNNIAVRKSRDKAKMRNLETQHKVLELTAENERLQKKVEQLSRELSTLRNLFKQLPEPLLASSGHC
Method in brief: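 Endogenous C/EBPb-driven reporter transcripts measured in transfected human HepG2 cells at 24 h via RT-PCR and capillary electrophoresis of labelled fragments. Activity fitted in both directions relative to DMSO baseline.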

[4] = ATG_CMV_CIS: Attagene CIS-FACTORIAL HepG2 Assay for human CMV (Internal Marker) (AID 2282928); details: HepG2 CMV promoter reporter, transcription factor profiling; actives raise or lower the signal;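 also: endpoint acts as a background internal control marker rather than a target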
Method in brief: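 After transient transfection of HepG2 with reporter transcription units driven by cis-regulatory promoters, cells receive test chemical for 24 h. Labeled reporter amplicons, digested with HpaI, are sized and quantified by capillary electrophoresis against DMSO.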

[5] = ATG_DR4_LXR_CIS: Attagene CIS-FACTORIAL HepG2 Assay for human Liver X Receptor (LXR), DR4 submotif (AID 2282929); details: HepG2 Attagene DR4 cis-reporter, mRNA transcription; actives raise or lower the signal
Method in brief: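 Measures endogenous transcription factor activity via a DR4-driven reporter transcript in human HepG2 cells. Compounds incubated 24 h; mRNA quantified by RT-PCR and capillary electrophoresis, analysed as gain or loss of signal versus DMSO.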

[6] = biological target: Aryl hydrocarbon receptor (Homo sapiens) (UniProt P35869); experiment: ATG_Ahr_CIS: Attagene CIS-FACTORIAL HepG2 Assay for human Aryl Hydrocarbon Receptor (Ahr) (AID 2282930); details: HepG2 AhR cis-factorial reporter transcription; actives raise or lower the signal
Sequence of Aryl hydrocarbon receptor (Homo sapiens) (P35869 whole entry, looked up): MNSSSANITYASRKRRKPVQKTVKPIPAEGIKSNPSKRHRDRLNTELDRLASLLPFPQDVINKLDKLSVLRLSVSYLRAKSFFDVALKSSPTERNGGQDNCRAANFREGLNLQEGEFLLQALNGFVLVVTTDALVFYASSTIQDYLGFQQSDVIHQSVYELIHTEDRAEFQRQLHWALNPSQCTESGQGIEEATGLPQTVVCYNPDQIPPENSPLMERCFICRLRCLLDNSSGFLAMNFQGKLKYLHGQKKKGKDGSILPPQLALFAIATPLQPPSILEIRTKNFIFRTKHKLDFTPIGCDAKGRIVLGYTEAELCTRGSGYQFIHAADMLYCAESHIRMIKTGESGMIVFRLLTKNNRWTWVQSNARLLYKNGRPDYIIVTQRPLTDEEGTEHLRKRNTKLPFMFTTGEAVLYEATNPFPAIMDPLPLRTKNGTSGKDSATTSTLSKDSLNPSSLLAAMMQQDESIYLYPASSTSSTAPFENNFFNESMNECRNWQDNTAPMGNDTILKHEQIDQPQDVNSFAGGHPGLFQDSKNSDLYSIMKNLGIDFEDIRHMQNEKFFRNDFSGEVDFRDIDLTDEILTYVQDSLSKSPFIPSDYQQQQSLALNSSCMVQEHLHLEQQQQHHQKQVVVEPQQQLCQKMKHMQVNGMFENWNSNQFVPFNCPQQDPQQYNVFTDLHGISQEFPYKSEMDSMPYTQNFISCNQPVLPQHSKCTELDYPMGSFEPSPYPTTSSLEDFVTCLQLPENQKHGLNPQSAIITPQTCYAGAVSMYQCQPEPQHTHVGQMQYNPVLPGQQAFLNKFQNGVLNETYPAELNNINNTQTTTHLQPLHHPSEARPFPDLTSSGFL
Method in brief: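 Reporter mRNA levels, quantified by RT-PCR and fluorescent capillary electrophoresis, reflect endogenous AhR transcriptional activity in HepG2 cells carrying transfected cis-promoter reporter constructs. Readout at 24 h post-dose; gain or loss fitted against DMSO baseline.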

[7] = ATG_AP_1_CIS: Attagene CIS-FACTORIAL HepG2 Assay for human Activator Protein 1 (AP-1) (AID 2282931); details: HepG2 Attagene cis-factorial AP-1 reporter mRNA; actives raise or lower the signal
Method in brief: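 Bidirectional concentration-response fitting against DMSO controls. Underlying signal: reporter mRNA from cis-promoter constructs in transiently transfected HepG2, measured after 24 h by RT-PCR and capillary electrophoresis.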

[8] = ATG_AP_2_CIS: Attagene CIS-FACTORIAL HepG2 Assay for human Activator Protein 2 (AP-2) (AID 2282932); details: HepG2 AP-2 cis-reporter, Attagene transcription factor profiling; actives raise or lower the signal
Method in brief: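 HepG2, transient MRTU transfection, cis-regulated reporters; 24 h compound exposure; RNA isolated, RT-PCR, 6-FAM labelling, HpaI digest, CE fluorescence. DMSO = negative control/baseline, bidirectional fit.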

[9] = ATG_BRE_CIS: Attagene CIS-FACTORIAL HepG2 Assay for human Bone Morphogenetic Protein (BMP) Response Element (BRE) (AID 2282933); details: HepG2 BMP response element reporter, Attagene transcription factor profiling; actives raise or lower the signal
Method in brief: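 Endogenous transcription factor activity read in transiently transfected HepG2 cells after 24 h chemical exposure. Bidirectional curve fitting against DMSO; readout is reporter transcript level by RT-PCR with capillary electrophoresis of labelled products.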

[10] = biological target: Retinoic acid receptor alpha (Homo sapiens) (UniProt P10276); experiment: ATG_DR5_RAR_CIS: Attagene CIS-FACTORIAL HepG2 Assay for human Retinoic Acid Receptor Alpha (RARE), DR5 submotif (AID 2282934); details: HepG2 Attagene cis-factorial RARE DR5 reporter, mRNA; actives raise or lower the signal
Sequence of Retinoic acid receptor alpha (Homo sapiens) (P10276 whole entry, looked up): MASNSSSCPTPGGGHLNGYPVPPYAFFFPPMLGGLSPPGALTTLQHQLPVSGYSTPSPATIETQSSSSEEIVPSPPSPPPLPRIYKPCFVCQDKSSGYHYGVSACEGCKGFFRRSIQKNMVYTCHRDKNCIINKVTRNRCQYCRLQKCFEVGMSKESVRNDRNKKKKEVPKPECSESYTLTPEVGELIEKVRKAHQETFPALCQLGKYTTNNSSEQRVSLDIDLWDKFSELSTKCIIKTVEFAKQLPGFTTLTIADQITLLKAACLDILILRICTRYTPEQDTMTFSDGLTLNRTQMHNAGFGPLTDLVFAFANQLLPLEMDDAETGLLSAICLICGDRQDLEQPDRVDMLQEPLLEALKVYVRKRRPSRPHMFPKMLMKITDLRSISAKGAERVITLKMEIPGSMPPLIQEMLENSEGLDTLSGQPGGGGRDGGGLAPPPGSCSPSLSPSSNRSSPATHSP
Method in brief: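 Reporter transcripts from a DR5-regulated unit, measured via RT-PCR plus capillary electrophoresis, reflect endogenous RAR activity in transiently transfected human HepG2 liver cells. Exposure lasted 24 h; gain or loss of signal scored against DMSO.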

[11] = biological target: Transcription factor E2F1 (Homo sapiens) (UniProt Q01094); experiment: ATG_E2F_CIS: Attagene CIS-FACTORIAL HepG2 Assay for human E2F Transcription Factor 1 (AID 2282935); details: HepG2 Attagene cis-reporter, E2F reporter RNA transcripts; actives raise or lower the signal
Sequence of Transcription factor E2F1 (Homo sapiens) (Q01094 whole entry, looked up): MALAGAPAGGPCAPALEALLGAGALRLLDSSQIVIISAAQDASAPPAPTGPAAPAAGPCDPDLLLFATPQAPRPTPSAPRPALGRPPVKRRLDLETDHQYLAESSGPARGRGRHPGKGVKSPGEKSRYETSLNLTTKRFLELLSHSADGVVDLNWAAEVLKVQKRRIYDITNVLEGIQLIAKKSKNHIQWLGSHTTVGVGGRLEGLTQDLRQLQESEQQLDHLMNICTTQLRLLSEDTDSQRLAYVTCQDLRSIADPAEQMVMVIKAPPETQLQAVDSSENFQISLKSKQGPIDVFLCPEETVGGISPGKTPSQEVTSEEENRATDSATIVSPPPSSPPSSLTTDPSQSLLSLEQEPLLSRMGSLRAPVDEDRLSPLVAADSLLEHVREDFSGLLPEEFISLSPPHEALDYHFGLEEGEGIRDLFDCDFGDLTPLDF
Method in brief: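 Cis-element reporter mRNA induction in transiently transfected HepG2, 24 h exposure. Activity fitted in both directions relative to DMSO negative control.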

[12] = ATG_E_Box_CIS: Attagene CIS-FACTORIAL HepG2 Assay for human Enhancer Box (E-box) (AID 2282936); details: HepG2 E-box cis-reporter transcription, actives raise or lower the signal
Method in brief: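 Cells: HepG2 (human liver), transient MRTU transfection. Exposure 24 h. RNA → oligo(dT) RT → PCR → 6-FAM label → HpaI → CE. Activity fitted both directions relative to DMSO.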

[13] = ATG_M_61_CIS: Attagene CIS-FACTORIAL HepG2 Assay for M61 Transcription Factor (Internal Marker) (AID 2282937); details: HepG2 Attagene CIS-FACTORIAL M61 internal marker reporter; actives raise or lower the signal
Method in brief: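 Fluorescence from labelled cDNA fragments, separated by capillary electrophoresis, quantifies reporter induction. HepG2 cells bearing transiently transfected cis-promoter MRTUs were incubated with test chemical for 24 h; DMSO defined baseline for gain/loss fitting.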

[14] = ATG_EGR_CIS: Attagene CIS-FACTORIAL HepG2 Assay for human Early Growth Response 1 (EGR1) (AID 2282938); details: HepG2 Attagene CIS-FACTORIAL EGR reporter mRNA; actives raise or lower the signal
Method in brief: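 Cell-based multiplex transcription assay: HepG2 carrying transfected cis-element reporter units, 24 h chemical treatment. Fluorescence from capillary electrophoresis of RT-PCR products gives mRNA levels; fitting is bidirectional relative to DMSO.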

[15] = ATG_M_19_CIS: Attagene CIS-FACTORIAL HepG2 Assay for M19 Transcription Factor (Internal Marker) (AID 2282939); details: HepG2 Attagene CIS-FACTORIAL M19 internal marker reporter; actives raise or lower the signal
Method in brief: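 Internal marker readout, fitted in both directions against DMSO, from HepG2 cells carrying transfected cis-element reporter constructs; RT-PCR and capillary electrophoresis of reporter mRNA after 24 h exposure.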

[16] = ATG_ERE_CIS: Attagene CIS-FACTORIAL HepG2 Assay for Estrogen Response Element (ERE) (AID 2282940); details: HepG2 ERE cis-reporter, Attagene RNA transcript; actives raise or lower the signal
Method in brief: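 After 24 h compound treatment, RNA from transfected HepG2 cells was reverse-transcribed, reporter cDNA PCR-amplified, FAM-labelled, HpaI-cut and resolved by capillary electrophoresis. ERE-driven cis reporter transcripts reflect endogenous factors; gain or loss scored against DMSO.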

[17] = ATG_Ets_CIS: Attagene CIS-FACTORIAL HepG2 Assay for human Erythroblast Transformation Specific (ETS) (AID 2282941); details: HepG2 ETS cis-reporter transcription, actives raise or lower the signal
Method in brief: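 Human HepG2 hepatoma cells were transiently transfected with promoter-driven reporter constructs and treated for 24 hours. Reporter transcripts were quantified by RT-PCR with fluorescent primer extension; bidirectional curve fitting used DMSO as reference.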

[18] = biological target: Hepatocyte nuclear factor 3-beta (Homo sapiens) (UniProt Q9Y261); experiment: ATG_FoxA2_CIS: Attagene CIS-FACTORIAL HepG2 Assay for human Forkhead box A2 (FOXA2) (AID 2282942); details: HepG2 cis-reporter transcription factor activity, 24 h; actives raise or lower the signal
Sequence of Hepatocyte nuclear factor 3-beta (Homo sapiens) (Q9Y261 whole entry, looked up): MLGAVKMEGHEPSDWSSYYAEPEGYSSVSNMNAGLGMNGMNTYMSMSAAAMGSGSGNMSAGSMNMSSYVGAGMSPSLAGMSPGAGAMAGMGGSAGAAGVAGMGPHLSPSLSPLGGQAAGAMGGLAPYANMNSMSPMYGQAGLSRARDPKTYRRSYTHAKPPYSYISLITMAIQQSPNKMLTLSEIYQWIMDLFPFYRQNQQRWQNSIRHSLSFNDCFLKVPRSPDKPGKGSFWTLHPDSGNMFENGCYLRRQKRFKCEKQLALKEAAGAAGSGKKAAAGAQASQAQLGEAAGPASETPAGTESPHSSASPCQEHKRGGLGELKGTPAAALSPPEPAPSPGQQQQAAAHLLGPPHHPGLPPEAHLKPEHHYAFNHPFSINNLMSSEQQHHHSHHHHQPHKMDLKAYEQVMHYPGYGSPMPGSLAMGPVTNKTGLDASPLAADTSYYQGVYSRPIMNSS
Method in brief: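 In transiently transfected human HepG2 cells, promoter-driven reporter mRNA levels after 24 h chemical exposure are determined via RT-PCR with capillary electrophoresis. DMSO serves as baseline for bidirectional fitting.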

[19] = ATG_FoxO_CIS: Attagene CIS-FACTORIAL HepG2 Assay for human Forkhead box O (FoxO) (AID 2282943); details: HepG2 Attagene cis-reporter, FoxO element, mRNA; actives raise or lower the signal
Method in brief: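 Endogenous transcription factor activity read from multiplexed cis-promoter reporter transcripts in transiently transfected HepG2, 24 h after dosing. Reporter RNA measured via RT-PCR plus capillary electrophoresis of FAM-labeled products; gain or loss relative to DMSO.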

[20] = ATG_GATA_CIS: Attagene CIS-FACTORIAL HepG2 Assay for human GATA Binding Protein (AID 2282944); details: HepG2 GATA cis-element reporter, Attagene multiplex mRNA; actives raise or lower the signal
Method in brief: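 Reporter transcripts from a GATA cis-regulated unit, among multiplexed reporters in transfected HepG2 cells, were measured by RT-PCR with capillary electrophoresis after 24 h dosing. Induction or loss scored relative to DMSO.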

Measured: AC50

OCC(O)CC(F)(F)C(F)(F)C(F)(F)C(F)(F)C(F)(F)C(F)(F)C(F)(F)C(F)(F)F (stereo not drawn)
active: [17] 9.97 µM
inactive: all other assays above

CCCCCCCCCCCCC[N+](C)(C)Cc1ccccc1
active: [9] 5.63 µM
inactive: all other assays above

CCOC(OCC)OCC
active: [6] 31.6 µM
inactive: all other assays above

O=C(Cl)C(F)(F)C(F)(F)C(F)(F)C(F)(F)C(F)(F)C(F)(F)C(F)(F)F
active: [1] 19.7 µM | [4] 63.3 µM | [7] 66.7 µM | [16] 47.5 µM
not listed: [12]
inactive: all other assays above

CCc1cccc(C)c1N(C(=O)C(=O)O)C(C)COC (stereo not drawn)
inactive: all assays above

CC1=CCC(=O)O1
inactive: all assays above

FC(F)(F)C(F)(F)C(F)(F)C(F)(F)C(F)(F)C(F)(F)CC[Si](Cl)(Cl)Cl
not listed: [18]
inactive: all other assays above
